In all, about 110,000 compounds were measured (“z-score”: median about -0.1, highest 2% from about 2 on). Only a selection was taken, and the highest values are over-represented in it overall. Activity calls are given as the source filed them.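 Rule for the calls: active = z-score in the third read window above 3 or below -3; inactive = the rest.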

The target of the assay is Metabotropic glutamate receptor 8 (Rattus norvegicus) (UniProt P70579). Nature of the assay: mGluR8 Gi/Go-coupled signaling modulation – cell-based, rat, thallium flux, HTS, primary screen (AID 488969). Particulars: HEK293 rat mGluR8, GIRK (G protein-gated inwardly rectifying potassium channel) thallium flux, FluoZin2; at 10 µM; stronger effect = higher value; submaximal glutamate (EC20) added with thallium.
Metabotropic glutamate receptor 8 (Rattus norvegicus), sequence (P70579 whole entry, looked up): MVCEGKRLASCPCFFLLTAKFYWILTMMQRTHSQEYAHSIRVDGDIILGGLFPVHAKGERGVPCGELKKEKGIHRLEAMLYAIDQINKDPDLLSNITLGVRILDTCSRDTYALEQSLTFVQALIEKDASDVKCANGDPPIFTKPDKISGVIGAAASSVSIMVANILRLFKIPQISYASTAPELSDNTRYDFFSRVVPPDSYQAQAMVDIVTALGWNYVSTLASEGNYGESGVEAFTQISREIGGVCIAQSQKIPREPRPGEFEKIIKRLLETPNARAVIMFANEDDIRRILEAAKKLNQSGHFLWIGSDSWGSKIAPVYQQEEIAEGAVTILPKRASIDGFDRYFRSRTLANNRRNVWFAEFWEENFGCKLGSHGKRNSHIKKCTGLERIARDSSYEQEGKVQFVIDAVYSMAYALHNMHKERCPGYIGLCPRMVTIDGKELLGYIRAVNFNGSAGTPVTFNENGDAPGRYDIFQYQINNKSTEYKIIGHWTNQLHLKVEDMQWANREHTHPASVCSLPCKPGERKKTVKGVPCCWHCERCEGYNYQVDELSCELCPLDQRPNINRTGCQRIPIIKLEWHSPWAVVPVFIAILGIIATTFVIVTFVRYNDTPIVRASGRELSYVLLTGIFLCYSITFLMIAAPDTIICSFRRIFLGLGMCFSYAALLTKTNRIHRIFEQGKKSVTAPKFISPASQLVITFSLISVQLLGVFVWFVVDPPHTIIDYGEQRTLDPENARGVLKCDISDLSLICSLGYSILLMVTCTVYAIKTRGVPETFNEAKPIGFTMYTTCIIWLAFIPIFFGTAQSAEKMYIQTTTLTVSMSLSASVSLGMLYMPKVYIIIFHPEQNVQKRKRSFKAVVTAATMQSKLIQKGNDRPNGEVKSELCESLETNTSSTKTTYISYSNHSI
The compound `COc1ccc(Br)cc1CN1CCCCCCC1` showed a z-score of 0.169. The value for `CC(C)COP(=O)(OCC(C)C)C(O)c1ccc(F)cc1` (configuration not stated) was 0.263; that for `O=C(c1ccco1)N1CCCN(C(=O)c2ccco2)CC1` was -0.354. Next, `Cc1ccc(NC(=O)COC(=O)c2ccccc2Nc2ccccc2)cc1`: -0.179. `CC1(C)CC(=O)c2c(nc3ccccc3c2N)C1`: the z-score was -1.01.

As to `C=C(C)C1CC=C(C)/C(=N/NC(=S)Nc2ccccc2)C1` (configuration not stated), the z-score worked out at 2.35. `O=C(Nc1ccccc1N1CCCCC1)c1cccs1` registered a z-score of 0.223. Take `Cc1nn(Cc2ccc(Cl)cc2Cl)c(Cl)c1/C=N/NC(=O)CNc1cccc(C(F)(F)F)c1`: the z-score was -0.087. `S=C(Nc1ccccc1)Nc1nc2ccccc2n1CCOc1ccc(Cl)cc1` registered a z-score of 1.72. In turn, `COCCCNS(=O)(=O)c1ccc(SC)cc1` came in with a z-score of -0.232. `Cc1cc(C(=O)COC(=O)Cc2n[nH]c(=O)c3ccccc23)c(C)n1-c1cccc(C(F)(F)F)c1` displayed a z-score of -1.01. In turn, `Cc1ccc2c(c1)NC(=O)C(CC(=O)NCCCN1CCCC1)O2` (configuration not stated) came in with a z-score of 0.515. With `O=C1c2oc3ccc(Cl)cc3c(=O)c2C(c2ccco2)N1CCN1CCOCC1` (configuration not stated), the z-score is 0.841. Compound `N#Cc1nc(COc2cccc(Cl)c2)oc1N1CCCC1` showed a z-score of -0.382. With `CCNC(=S)NN(c1ccccc1)c1ccccc1`, the z-score is 0.837.

Consider `Cc1cc(C)cc(NC(=O)CN(C)S(=O)(=O)c2cnc[nH]2)c1`, for which the z-score is -0.129. Compound `N/C(=N\OC(=O)c1ccc(Br)cc1)c1ccccc1` had a z-score of -0.37. The compound `Cc1cc2cc(CN(CC3CCCO3)C(=S)Nc3ccccc3)c(=O)[nH]c2cc1C` (configuration not stated) returned a z-score of -0.235. On to `COc1cc(N2C(=O)c3ccccc3C2=O)c(Cl)cc1C(=O)OCC(=O)NCc1ccco1`, for which the z-score was 0.165. With `CCCc1cc(=O)[nH]c(/N=C(/NC(=O)c2ccccc2)Nc2ccc3c(c2)OCCO3)n1`, the z-score was determined as -0.0513. For the compound `CCCSc1nn2c(=O)c3ccccc3nc2s1`, the z-score amounted to -0.252.

In turn, `CCOC(=O)N1CCN(C(=O)c2cc3cc(Br)ccc3oc2=O)CC1` had a z-score of -0.271. `N=c1n(Cc2ccccc2)c2ccccc2n1CC(O)COc1ccccc1` (configuration not stated) gave a z-score of 0.257.

Turning to `CCCN1CCN(C(=S)Nc2ccccc2C(F)(F)F)CC1`, the z-score is 2.17. For the compound `COc1ccc(OC)c(NC(=S)N2CCN(C/C=C/c3ccccc3)CC2)c1`, the z-score is -0.183.

As for `O=C(CC(c1ccco1)C1CCCCC1=O)c1ccccc1` (configuration not stated), the z-score is -0.656.

The compound `O=C(C1CCCN(S(=O)(=O)c2cccc3cccnc23)C1)N1CCc2ccccc21` (configuration not stated) returned a z-score of -1.2.

With `CC(C)CCn1c(O)c(N=Nc2ccccn2)c2ccccc21`, the z-score was 1.19.

`CC(NC(=O)c1ccccc1NC(=O)CSc1nnnn1C)c1ccccc1` (configuration not stated): the z-score was 2.05. As for `O=C(OC(C(=O)NCC1CCCO1)c1ccc(F)cc1)c1cccs1` (configuration not stated), the z-score was -0.0339. For the compound `COc1ccc(C(=O)NCc2nnc(SCC(=O)NCc3ccc(F)cc3)o2)cc1`, the z-score was found to be -0.134. `COc1ccc(OC)c(N=c2oc3cc(O)ccc3cc2C(N)=O)c1` had a z-score of 1.99.

In turn, `Cc1ccc(-c2n[nH]c(=S)n2/N=C/c2cccs2)cc1` gave a z-score of 2.22. Consider `Cc1ccccc1NC(=S)NNC(=O)c1csc2c1CCC(C)C2` (configuration not stated), for which the z-score was 8.84 (active).

The compound `Cc1ccc(-n2nnnc2-c2ccco2)cc1` had a z-score of -0.111.

The compound `CCCC(=O)Nc1c2c(nn1-c1ccc(OC)cc1)CS(=O)C2` (configuration not stated) returned a z-score of -1.01. For the compound `Cc1ccc(C)n1-c1ccc(C(=O)O)cc1`, the z-score is -1.12.

For `CCN(CC)CC(=O)NC12CC3CC(CC(C3)C1)C2`, the z-score was found to be 2.42. Consider `CCCCN(CCCC)c1nc2ccccc2nc1C(C#N)C(=O)NCCCOC` (configuration not stated), for which the z-score was 6.64 (active). `CCOC(=O)c1c(NC(=O)c2ccccc2N(C)S(=O)(=O)c2ccccc2)sc2c1CCCC2` returned a z-score of -0.168. `CC(=O)N1CCN(c2ccc(NCc3ccc(F)cc3)cc2)CC1`: the z-score is 0.0515. The value for `COC(=O)[C@H](C)NC(=O)Nc1cc(OC)ccc1OC` was -0.238; that for `Cc1ccc(-c2c(C)n([O-])c3c([n+]2=O)CCC3)cc1` was -0.263.

In the case of `O=C(N/N=C/c1ccccc1Cl)c1cccc(F)c1`, the z-score turned out to be -0.342. Regarding `CCCCn1c(SCC(N)=O)nc2c(sc3ccccc32)c1=O`, the z-score was 3.23 (active). Turning to `O=C(NCC(=O)N1CCN(c2ncccn2)CC1)c1cccs1`, the z-score is 0.235.

With `O=C(Nc1nnc(-c2ccccc2)o1)c1cc(Cl)sc1Cl`, the z-score was 11.3 (active). The value for `CCCOC(=O)c1ccc(NS(=O)(=O)c2cccs2)cc1` was 0.0163. Take `O=C(NN1C(=O)C2C3C=CC(C4CC34)C2C1=O)c1ccc(Cl)cc1Cl` (configuration not stated): the z-score was -0.0308. Turning to `CS(=O)(=O)c1ccc2nc(NC(=O)C3C4C=CC(C4)C3C(=O)O)sc2c1` (configuration not stated), the z-score is 4.92 (active). Next, `COc1ccc(C)cc1NC(=O)C(Sc1ccccc1)c1ccccc1` (configuration not stated): 0.296; `S=C(NCC1CCCCC1)Nc1ccc(Oc2ccccc2)cc1`: 0.317; `COc1ccc(OCCNc2cc(N3CCCCC3)ccc2[N+](=O)[O-])cc1`: -0.255. Compound `COc1ccc(OC)c(NS(=O)(=O)c2cc(OC)ccc2OC)c1` came in with a z-score of -0.0402. Next, `Cc1ccc(N=C(NO)c2nonc2N)cc1`: -1.5; `O=C(Nc1nc(=O)c2ccccc2s1)c1ccc(Cl)cc1`: 14.9 (active); `COc1cc(NC(=O)c2ccc(-c3ccc(Br)cc3)o2)ccc1NC(=O)C(C)C`: 0.116. With `O=C1c2cccc3cc(Br)cc(c23)C(=O)N1Nc1ccc(Br)cc1`, the z-score stood at -0.252.

On to `C/C(=N\O)C(C)NC(=O)c1ccccc1` (configuration not stated), for which the z-score was 3.54 (active). Compound `Cc1cc(C)nc(SC2CCOC2=O)n1` (configuration not stated) came in with a z-score of -0.0163. In turn, `O=C(Nc1cnn(C23CC4CC(CC(C4)C2)C3)c1)c1cc(-c2ccccc2)on1` displayed a z-score of 0.107. As to `COc1ccccc1NC(=O)C(Sc1ccccc1)c1ccccc1` (configuration not stated), the z-score was 0.792. For the compound `CN(C)c1nc2ccccc2c(N)c1-c1ccccc1`, the z-score was 3.06 (active). The compound `O=C(N/N=C/c1c[nH]c2ccccc12)c1cc(-c2cccc3ccccc23)n[nH]1` came in with a z-score of -0.463.

Compound `Cc1nnc(SCC(=O)NN2C(=O)NC3(CCCCC3)C2=O)s1` came in with a z-score of -0.0833. For `O=C(CN(c1ccc(Cl)cc1)S(=O)(=O)c1ccccc1)N1CCN(c2ccccc2)CC1`, the z-score stood at -0.37. The compound `CC(=O)c1cccc(NC(=S)NC2CC2)c1` returned a z-score of -0.023. As for `Cc1ccc(-c2csc3nc[nH]c(=S)c23)cc1C`, the z-score was 15.9 (active). In turn, `Cc1ccc2nc(NC(=O)c3ccc(NS(=O)(=O)c4cccs4)cc3)sc2c1` yielded a z-score of 0.062. Consider `CC(=O)Nc1cccc(C(=O)OC(C(=O)c2ccc(C)cc2)c2ccccc2)c1` (configuration not stated), for which the z-score was determined as 0.508. Turning to `O=C(N/N=C1\CCc2ccccc21)c1ccccc1Cl`, the z-score was -0.225. Turning to `Cc1ccc(S(=O)(=O)N2CCOCC2)cc1NC(=O)CSc1nnc2cc(C)c3ccccc3n12`, the z-score was -1.43.

(Values after PubChem BioAssay AID488969 (Vanderbilt High Throughput Screening Facility, 2010).)
